Source: PubChem BioAssay (Tox21)
“And” between values parts separate entries of the source, which are not always exact repeats. Equal entries are not always repeated. Results filed as inconclusive are left out. A call without a number means that no potency is given here. Some structures have more than one record in an assay (separate samples or runs), and their calls can disagree. The source made the active and inactive calls. Unless noted, the call rests on the fitted dose curve.

Columns and labels:
[1] = Nuclear factor erythroid 2-related factor 2/antioxidant responsive element (Nrf2/ARE) small molecule agonists: luciferase reporter gene qHTS assay in human keratinocytes (AID 1919969); conditions: KeratinoSens HaCaT ARE-luciferase, luminescence, 24 h; series mostly up to 92.4 µM; further: nearly all actives have a fitted effect of over 35% in size; further: potency means the concentration at half of the fitted maximal effect
[2] = target: Gonadotropin-releasing hormone receptor (Homo sapiens) (UniProt P30968); assay: Human gonadotropin-releasing hormone receptor (GnRHR) small molecule agonists, calcium flux assay in GnRHR-HEK293 cells (AID 1920063); conditions: calcium flux fluorescence, agonist mode; series mostly up to 57.6 µM; further: nearly all actives have a fitted effect of over 35% in size
Method in brief: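 HEK293 cells stably expressing human GnRHR were plated 18 h at 37 °C, loaded with calcium dye 1 h at 37 °C, then given compound in agonist mode; fluorescence (Ex/Em 480/540) read kinetically for 3 min at 1 s intervals.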

[3] = target: KiSS-1 receptor (Homo sapiens) (UniProt Q969F8); assay: Human kisspeptin (KISS1R) small molecule agonists, calcium flux assay in KISS1R-HEK293 cells (AID 1920064; active means well fitted activation curve with a large enough effect in the repeat runs); conditions: KISS1R-HEK293, calcium flux fluorescence, agonist; series mostly up to 76.8 µM
Method in brief: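 HEK293 cells stably expressing human KISS1R were plated 18 h at 37 °C, loaded with calcium dye for 1 h at 37 °C, then given compound by pin tool. Fluorescence (Ex/Em 480/540) was read kinetically for 3 min.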

[4] = G protein-coupled receptor (GPCR) small molecule agonists, calcium flux assay: HEK293 wild type cell line counter screen (AID 1920065); conditions: HEK293 WT calcium flux, fluorescence, agonist mode; series mostly up to 57.6 µM
Method in brief: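 Cells were plated and cultured 18 h at 37 C/5% CO2, then loaded with calcium dye for 1 h at 37 C. Compounds in DMSO were pin-transferred in agonist mode, and fluorescence (Ex/Em 480/540) was read kinetically for 3 min at 1 s intervals.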

[5] = p53 small molecule agonists, cell-based qHTS assay with human liver microsomes (AID 1963577); conditions: HCT-116 p53RE-bla with human liver microsomes, ratio, 16 h; series mostly up to 66 µM;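 further: p53 response element beta-lactamase reporter cells with liver microsomes plus NADPH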
Method in brief: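 With metabolic activation: human liver microsomes (0.5 mg/mL final) plus NADPH (0.5 mg/mL final) added alongside compounds to p53RE-bla cells; 16 h 37 C exposure; beta-lactamase read by LiveBLAzer fluorescence.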

[6] = p53 small molecule agonists, cell-based qHTS assay with rat liver microsomes (AID 1963578); conditions: HCT-116 p53RE-bla, beta-lactamase ratio, 16 h; series mostly up to 66 µM
Method in brief: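 Metabolic activation by rat liver microsomes and NADPH, each 0.5 mg/mL final, added right after compounds to p53RE-bla reporter cells (4,000/well, plated 5 h earlier). 16 h at 37 C, then LiveBLAzer substrate for 2 h at room temperature in the dark; fluorescence read-out.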

[7] = p53 small molecule agonists, cell-based qHTS assay with human liver microsomes: qHTS cell viability counter screen (AID 1963579); conditions: p53RE-bla HCT-116 viability, ATP luminescence, 16 h, HLM; series mostly up to 66 µM; further: nearly all actives have a fitted effect of over 45% in size
Method in brief: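 Metabolic activation used human liver microsomes and NADPH, both 0.5 mg/mL final, over 16 hours at 37 C on p53RE-bla cells (4,000/well). Cytotoxicity measured by CellTiter-Glo luminescence, 30 min at room temperature.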

[8] = p53 small molecule agonists, cell-based qHTS assay with rat liver microsomes: qHTS cell viability counter screen (AID 1963580); conditions: p53RE-bla HCT-116 + rat microsomes, ATP viability, 16 h; series mostly up to 66 µM; further: nearly all actives have a fitted effect of over 45% in size
Method in brief: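 p53RE-bla HCT-116 cells were exposed 16 h at 37 C to compounds with rat liver microsomes (0.5 mg/mL) and NADPH (0.5 mg/mL). Viability was measured in the same wells as ATP content by CellTiter-Glo luminescence.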

[9] = p53 small molecule agonists, cell-based qHTS assay: qHTS cell viability counter screen (AID 1963581); conditions: p53RE-bla HCT-116 viability, ATP luminescence, 16 h; series mostly up to 66 µM; further: nearly all actives have a fitted effect of over 45% in size
Method in brief: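 p53RE-bla HCT-116 cells were exposed to compounds for 16 h at 37 C; after the beta-lactamase FRET read in the same wells, CellTiter-Glo was added and luminescence (intracellular ATP) read after 30 min at room temperature.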

[10] = p53 small molecule agonists, cell-based qHTS assay (AID 1963582; active means well fitted activation curve with a large enough effect in the signal ratio in the repeat runs, not every such curve was filed as active; the % refers to the signal ratio; further: potency means the concentration at half of the fitted maximal effect); conditions: HCT-116 p53RE-bla reporter, beta-lactamase FRET ratio, 16 h; series mostly up to 66 µM
Method in brief: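 p53RE-bla beta-lactamase reporter cells rested 5 h at 37 C/5% CO2, then received compounds in DMSO by pin transfer and were incubated 16 h at 37 C. LiveBLAzer B/G FRET substrate was loaded for 2 h at room temperature before fluorescence reading.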

[11] = target: 5-hydroxytryptamine receptor 2A (Homo sapiens) (UniProt P28223); assay: 5-hydroxytryptamine receptor 2A (HTR2A) small molecule antagonists, cell-based qHTS assay (AID 1963586); conditions: HTR2A-CHO cells, DOI-induced calcium flux, fluorescence; series mostly up to 61.5 µM; further: nearly all actives have a fitted effect of over 45% in size; further: potency means the concentration at half of the fitted maximal effect
Method in brief: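 Antagonist-mode intracellular calcium assay: DOI (4 nM) added after 5 min compound pre-incubation at room temperature to dye-loaded HTR2A-CHO cells. Fluorescence followed for 3 min, sampled every second.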

[12] = target: 5-hydroxytryptamine receptor 2A (Homo sapiens) (UniProt P28223); assay: 5-hydroxytryptamine receptor 2A (HTR2A) small molecule agonists, cell-based qHTS assay (AID 1963587); conditions: HTR2A-CHO cells, calcium flux fluorescence, agonist mode; series mostly up to 76.8 µM; further: nearly all actives have a fitted effect of over 30% in size
Method in brief: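 CHO cells stably expressing human HTR2A, plated 18 h, loaded with calcium dye 1 h at 37 C. Agonist mode: compounds added and intracellular calcium fluorescence recorded kinetically for 2 min at 1 sec intervals.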

[13] = target: Muscarinic acetylcholine receptor M1 (Homo sapiens) (UniProt P11229); assay: Cholinergic receptor muscarinic 1 (CHRM1) small molecule antagonists, cell-based qHTS assay (AID 1963588); conditions: CHRM1-CHO antagonist mode, calcium flux fluorescence; series mostly up to 61.5 µM; further: nearly all actives have a fitted effect of over 40% in size
Method in brief: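 CHRM1-CHO calcium-flux assay, antagonist mode. Cells were seeded 18 h, dye-loaded 1 h at 37 C and given compound for 5 min at RT, then acetylcholine was added at 50nM. FDSS fluorescence was read 3 min; 15 concentrations, three runs.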

[14] = target: Muscarinic acetylcholine receptor M1 (Homo sapiens) (UniProt P11229); assay: Cholinergic receptor muscarinic 1 (CHRM1) small molecule agonists, cell-based qHTS assay (AID 1963589); conditions: CHRM1-CHO cells, agonist mode, calcium flux fluorescence; series mostly up to 76.8 µM; further: nearly all actives have a fitted effect of over 35% in size
Method in brief: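 CHO cells stably expressing human CHRM1, seeded 18 h at 37 C/5% CO2, dye-loaded 1 h at 37 C, then given compound in agonist mode; intracellular calcium fluorescence read kinetically at 1 s intervals. Fifteen concentrations, three independent runs.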

[15] = cAMP Responsive Elements (CRE) small molecule agonists, cell-based qHTS assay (AID 1963590); conditions: CRE-bla HEK293T, beta-lactamase FRET ratio, 3 h; series mostly up to 92.4 µM
Method in brief: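 CRE-bla HEK 293T cells in DMEM with 10% dialyzed FBS, NEAA, pyruvate and 25 mM HEPES were plated 18 h at 37 C/5% CO2, then exposed to compounds in DMSO for 3 h before LiveBLAzer B/G FRET substrate addition.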

[16] = cAMP Responsive Elements (CRE) small molecule antagonists, cell-based qHTS assay (AID 1963591; active means well fitted inhibition curve with a large enough effect in the signal ratio in the repeat runs, not every such curve was filed as active; the % refers to the signal ratio); conditions: CRE-bla HEK293T, beta-lactamase FRET ratio; series mostly up to 92.4 µM
Method in brief: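 CRE-bla HEK293T cells were plated 18 h at 37 °C/5% CO2, pinned with compound in DMSO, then stimulated with NKH477 at 0.25 uM final for 3 h. LiveBLAzer B/G FRET substrate was added and plates incubated 2 h at room temperature.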

[17] = target: Beta-2 adrenergic receptor (Homo sapiens) (UniProt P07550); assay: Adrenergic beta2 receptor (ADRB2) small molecule antagonists, cell-based qHTS assay (AID 1963592); conditions: CHO-ADRB2 cells, isoproterenol-stimulated cAMP HTRF ratio, 0.5 h; series mostly up to 92.4 µM; further: nearly all actives have a fitted effect of over 50% in size
Method in brief: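 Cells (CHO, stable ADRB2 overexpression) incubated 18-20hr at 37C; compounds added from DMSO; agonist mix (1nM isoproterenol, 100uM IBMX, 25uM Ro-20-1724) added; 0.5hr RT; d2-cAMP and anti-cAMP-cryptate added; 1hr RT; 665/615 nm read.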

[18] = target: D(2) dopamine receptor (Homo sapiens) (UniProt P14416); assay: Dopamine D2 receptor (DRD2) small molecule agonists, cell-based qHTS assay (AID 1963594); conditions: HEK293-DRD2 cAMP HTRF, agonist mode, 30 min; series mostly up to 92.4 µM; further: nearly all actives have a fitted effect of over 35% in size
Method in brief: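 HEK293 cells stably expressing human DRD2, pre-treated with PDE inhibitor Ro20-1724 (0.1 mM final) and compound 10 min at room temperature, then stimulated with NKH477 (200nM […]) for 30 min. cAMP read by HTRF (665/620 nm).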

[19] = target: D(2) dopamine receptor (Homo sapiens) (UniProt P14416); assay: Dopamine D2 receptor (DRD2) small molecule antagonists, cell-based qHTS assay (AID 1963595; active means well fitted inhibition curve with a large enough effect in the signal ratio in the repeat runs, with a control signal flat; the % refers to the signal ratio); conditions: HEK293-DRD2 cAMP HTRF antagonist mode; series mostly up to 92.4 µM
Method in brief: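 In this cell-based antagonist screen, compounds act for 10 min at room temperature before a 30 min challenge with 12 nM quinpirole and 200 nM NKH477. cAMP is quantified by HTRF competition in DRD2-HEK293 cells containing 0.1 mM Ro20-1724.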

[20] = target: Beta-2 adrenergic receptor (Homo sapiens) (UniProt P07550); assay: Adrenergic beta2 receptor (ADRB2) small molecule agonists, cell-based qHTS assay (AID 1963593); conditions: CHO-ADRB2 cells, cAMP HTRF, 30 min; series mostly up to 92.4 µM;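 further: CHO cells stably overexpressing human ADRB2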
Method in brief: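 CHO cells stably over-expressing ADRB2 were plated overnight at 37C, then dosed with compounds plus a stimulation mix containing 100uM IBMX and 25uM Ro-20-1724 for 0.5hr at room temperature. cAMP was measured by HTRF competition, 1hr.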

5-hydroxytryptamine receptor 2A (Homo sapiens), sequence (P28223 whole entry, looked up): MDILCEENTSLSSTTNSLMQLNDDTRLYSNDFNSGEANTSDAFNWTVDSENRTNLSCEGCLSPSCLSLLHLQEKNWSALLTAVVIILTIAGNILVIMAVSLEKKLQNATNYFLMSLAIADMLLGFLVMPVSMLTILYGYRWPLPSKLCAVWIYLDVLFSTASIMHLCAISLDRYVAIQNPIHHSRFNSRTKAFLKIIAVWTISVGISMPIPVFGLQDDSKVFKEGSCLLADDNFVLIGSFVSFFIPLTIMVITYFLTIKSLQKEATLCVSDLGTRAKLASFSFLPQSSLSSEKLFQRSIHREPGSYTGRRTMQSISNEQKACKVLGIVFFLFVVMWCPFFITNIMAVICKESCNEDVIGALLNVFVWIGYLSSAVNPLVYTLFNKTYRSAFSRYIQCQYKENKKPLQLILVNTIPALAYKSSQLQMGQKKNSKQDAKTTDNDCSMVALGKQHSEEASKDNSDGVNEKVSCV
Gonadotropin-releasing hormone receptor (Homo sapiens), sequence (P30968 whole entry, looked up): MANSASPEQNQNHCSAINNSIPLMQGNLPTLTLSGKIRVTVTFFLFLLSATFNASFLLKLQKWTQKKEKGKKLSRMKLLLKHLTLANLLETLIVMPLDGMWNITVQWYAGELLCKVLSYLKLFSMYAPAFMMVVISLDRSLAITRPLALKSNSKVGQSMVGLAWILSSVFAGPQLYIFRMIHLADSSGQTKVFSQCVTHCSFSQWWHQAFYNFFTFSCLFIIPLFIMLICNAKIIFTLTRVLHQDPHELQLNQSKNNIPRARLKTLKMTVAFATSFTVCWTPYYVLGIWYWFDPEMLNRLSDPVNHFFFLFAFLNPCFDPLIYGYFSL
D(2) dopamine receptor (Homo sapiens), sequence (P14416 whole entry, looked up): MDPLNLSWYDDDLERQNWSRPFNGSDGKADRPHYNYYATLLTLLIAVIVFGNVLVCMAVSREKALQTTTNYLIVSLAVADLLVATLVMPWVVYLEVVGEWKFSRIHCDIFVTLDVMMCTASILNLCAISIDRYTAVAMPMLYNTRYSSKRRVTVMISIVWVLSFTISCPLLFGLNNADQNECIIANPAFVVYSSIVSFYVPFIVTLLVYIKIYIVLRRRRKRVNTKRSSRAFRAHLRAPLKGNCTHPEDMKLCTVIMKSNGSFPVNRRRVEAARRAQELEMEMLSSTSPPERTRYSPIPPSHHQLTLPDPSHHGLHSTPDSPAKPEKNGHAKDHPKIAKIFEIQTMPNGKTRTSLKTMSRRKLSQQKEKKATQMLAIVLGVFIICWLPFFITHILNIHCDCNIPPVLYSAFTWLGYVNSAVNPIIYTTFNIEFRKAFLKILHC
KiSS-1 receptor (Homo sapiens), sequence (Q969F8 whole entry, looked up): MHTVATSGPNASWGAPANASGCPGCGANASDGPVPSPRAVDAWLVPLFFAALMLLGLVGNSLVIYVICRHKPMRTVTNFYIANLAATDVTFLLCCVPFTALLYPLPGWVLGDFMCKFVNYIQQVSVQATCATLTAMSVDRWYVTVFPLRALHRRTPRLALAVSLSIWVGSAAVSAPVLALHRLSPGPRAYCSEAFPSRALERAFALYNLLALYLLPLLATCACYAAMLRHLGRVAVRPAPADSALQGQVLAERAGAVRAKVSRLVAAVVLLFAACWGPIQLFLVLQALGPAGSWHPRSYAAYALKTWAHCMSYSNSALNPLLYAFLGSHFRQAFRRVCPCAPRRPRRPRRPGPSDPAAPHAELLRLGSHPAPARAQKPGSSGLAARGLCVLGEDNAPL
Muscarinic acetylcholine receptor M1 (Homo sapiens), sequence (P11229 whole entry, looked up): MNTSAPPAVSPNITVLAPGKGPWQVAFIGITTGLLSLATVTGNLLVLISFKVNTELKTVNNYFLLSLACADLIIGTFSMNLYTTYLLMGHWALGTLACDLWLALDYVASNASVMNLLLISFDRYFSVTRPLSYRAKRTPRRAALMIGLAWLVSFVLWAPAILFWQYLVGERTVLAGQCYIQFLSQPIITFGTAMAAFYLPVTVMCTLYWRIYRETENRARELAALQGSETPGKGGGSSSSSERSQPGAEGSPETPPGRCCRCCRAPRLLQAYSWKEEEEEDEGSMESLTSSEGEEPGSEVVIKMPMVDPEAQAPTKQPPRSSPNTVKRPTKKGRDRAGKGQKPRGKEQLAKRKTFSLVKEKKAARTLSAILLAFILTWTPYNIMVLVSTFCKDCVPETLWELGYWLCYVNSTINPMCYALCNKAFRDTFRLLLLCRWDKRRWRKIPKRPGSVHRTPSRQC
Beta-2 adrenergic receptor (Homo sapiens), sequence (P07550 whole entry, looked up): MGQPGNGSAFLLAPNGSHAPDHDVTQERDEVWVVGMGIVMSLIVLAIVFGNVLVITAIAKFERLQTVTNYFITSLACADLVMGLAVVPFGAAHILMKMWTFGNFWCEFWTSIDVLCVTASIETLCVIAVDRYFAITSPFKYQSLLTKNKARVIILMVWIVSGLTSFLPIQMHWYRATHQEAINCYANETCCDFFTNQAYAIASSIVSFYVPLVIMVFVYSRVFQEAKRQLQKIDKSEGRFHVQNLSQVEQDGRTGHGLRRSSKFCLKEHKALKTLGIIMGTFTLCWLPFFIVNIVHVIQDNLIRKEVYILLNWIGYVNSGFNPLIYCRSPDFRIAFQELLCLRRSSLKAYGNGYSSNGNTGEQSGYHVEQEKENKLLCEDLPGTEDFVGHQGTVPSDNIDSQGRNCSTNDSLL

SMILES	Potency [1]	Potency [2]	Potency [3]	Potency [4]	Potency [5]	Potency [6]	Potency [7]	Potency [8]	Potency [9]	Potency [10]	Potency [11]	Potency [12]	Potency [13]	Potency [14]	Potency [15]	Potency [16]	Potency [17]	Potency [18]	Potency [19]	Potency [20]
CC(=O)C1CCOC1=O (centres undefined)	inactive	inactive	inactive	inactive	inactive	inactive	inactive	inactive	inactive	inactive	inactive	inactive	inactive	inactive	inactive	inactive	inactive	inactive	inactive	–
c1ccc(Nc2ccc3ccccc3c2)cc1	12.1 µM (active) and 21.7 µM (active)	inactive	inactive	inactive	inactive	–	–	inactive	inactive	inactive	inactive	inactive	inactive	inactive	–	inactive	inactive	inactive	inactive	inactive
O=C(O)c1ccc(=O)[nH]c1	inactive	inactive	inactive	inactive	inactive	inactive	inactive	inactive	inactive	inactive	inactive	inactive	inactive	–	inactive	inactive	inactive	inactive	inactive	inactive
BrCCc1ccccc1	inactive	inactive	inactive	inactive	inactive	inactive	inactive	inactive	inactive	inactive	inactive	inactive	inactive	inactive	inactive	inactive	inactive	inactive	inactive	inactive
CN(C)N	inactive	inactive	inactive	inactive	inactive	–	inactive	inactive	inactive	inactive	inactive	inactive	–	inactive	–	inactive	inactive	inactive	inactive	–
C=CCN1CC[C@]23CCCC[C@H]2[C@H]1Cc1ccc(O)cc13	inactive	inactive	inactive	inactive	–	inactive	inactive	inactive	inactive	inactive	inactive	inactive	inactive	inactive	inactive	inactive	inactive	inactive	inactive	inactive
CCC(C)n1c(=O)[nH]c(C)c(Br)c1=O (centres undefined)	inactive	inactive	inactive	inactive	inactive	inactive	inactive	inactive	inactive	inactive	inactive	inactive	inactive	inactive	inactive	–	inactive	–	inactive	inactive
C#CCOC(=O)/C=C(C)/C=C/CC(C)CCCC(C)C (centres undefined)	inactive	inactive	inactive	inactive	inactive	inactive	inactive	inactive	inactive	inactive	inactive	inactive	inactive	inactive	inactive	inactive	inactive	inactive	inactive	inactive
Oc1c(Cl)c(Cl)c(Cl)c(Cl)c1Cl	inactive	inactive	inactive	inactive	inactive	inactive	inactive	inactive	inactive	–	23.2 µM (active) and inactive	inactive	inactive	inactive	–	inactive	inactive	inactive	inactive	inactive
CCOC(=O)C1(c2ccccc2)CCN(CCC(C#N)(c2ccccc2)c2ccccc2)CC1	inactive	inactive	inactive	inactive	inactive	inactive	inactive	inactive	inactive	7.93 µM (active)	130 nM (active)	inactive	inactive	–	inactive	inactive	–	–	inactive	inactive
CC1(C)Cc2cccc(O)c2O1	inactive	inactive	inactive	inactive	–	–	inactive	inactive	inactive	–	inactive	inactive	inactive	inactive	inactive	inactive	inactive	inactive	inactive	–
